# Screening results deposited in PubChem by National Center for Advancing Translational Sciences (NCATS).
# The list is not random: actives were taken first. Their share in the collection is about 2.4%.
# FEN1 inhibitor: qHTS Assay for the Inhibitors of Human Flap endonuclease 1 (FEN1) | Recombinant FEN1 flap cleavage, fluorescence, 15 min | P39748 | AID 588795, 2011 | actives 0.35% (n = 390,000) | Potency, µM (highest dose often 114 µM), for inactives: at the top dose activity change, negative = inhibition, actives largely listed as inhibitors; further: on the % scale 0 is the no-effect control and ±100 the full control effect; nearly all actives have a fitted effect of over 65% in size
#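 Potency values derive from four-parameter Hill fits of normalized qHTS data. The reaction used 10 nM FEN1 preincubated 15 min at room temperature with compound, then 50 nM DNA substrate, read at 0 and 15 min.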
# WRN inhibitor: qHTS for Inhibitors of WRN Helicase. Bifunctional 3'-5' exonuclease/ATP-dependent helicase WRN (Homo sapiens), Q14191. WRN helicase unwinding, fluorescent forked duplex, kinetic. Potency, µM (doses to about 114 µM), for inactives: at the top dose activity change, negative = inhibition, usual class: inhibitors. actives 0.46% (n = 360,000). AID 651768, 2012; further: on the % scale 0 is the no-effect control and ±100 the full control effect; nearly all actives have a fitted effect of over 55% in size
#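 Enzyme (20 nM final) and test compound sit together 15 min at room temperature before substrate addition. Substrate is a single-forked duplex oligonucleotide (100 nM) labelled with fluorophore and quencher, with 2 mM ATP; helicase unwinding raises red fluorescence, read kinetically.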
# POLI inh: qHTS for Inhibitors of Polymerase Iota. DNA polymerase iota (Homo sapiens), Q9UNA4. Pol iota fluorescent replication assay, 10 min. Potency, µM (titrated, usually from 115 µM), without a hit: at the top dose activity, negative = inhibition, hits mostly inhibitors. actives 1% (n = 390,000). AID 588590, 2011
# Target sequence (Q9UNA4 whole entry, looked up): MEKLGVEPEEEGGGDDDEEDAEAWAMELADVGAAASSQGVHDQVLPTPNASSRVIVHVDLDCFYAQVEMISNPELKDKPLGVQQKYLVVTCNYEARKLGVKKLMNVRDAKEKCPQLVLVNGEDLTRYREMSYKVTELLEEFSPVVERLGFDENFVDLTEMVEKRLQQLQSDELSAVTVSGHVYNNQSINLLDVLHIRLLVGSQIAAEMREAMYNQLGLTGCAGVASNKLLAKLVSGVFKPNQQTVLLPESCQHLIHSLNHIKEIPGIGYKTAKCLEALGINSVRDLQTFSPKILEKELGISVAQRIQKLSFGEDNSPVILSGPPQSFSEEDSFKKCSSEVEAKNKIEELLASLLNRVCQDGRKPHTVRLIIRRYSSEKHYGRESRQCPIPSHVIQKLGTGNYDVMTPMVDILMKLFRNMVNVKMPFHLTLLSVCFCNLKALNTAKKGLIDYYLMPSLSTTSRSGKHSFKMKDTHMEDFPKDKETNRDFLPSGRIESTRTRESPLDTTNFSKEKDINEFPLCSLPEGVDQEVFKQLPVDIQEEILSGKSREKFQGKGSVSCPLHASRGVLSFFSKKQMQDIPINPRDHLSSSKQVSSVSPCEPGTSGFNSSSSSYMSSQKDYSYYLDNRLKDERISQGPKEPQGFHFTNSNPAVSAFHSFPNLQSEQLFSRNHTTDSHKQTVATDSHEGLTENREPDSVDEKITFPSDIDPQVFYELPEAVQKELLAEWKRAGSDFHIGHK
#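 Pol iota at 10 nM preincubated 15 min with compounds at room temperature; reaction started with fluorescent substrate, 50 nM final. Fluorescence read kinetically at 0 and 10 min; buffer-only wells as negative control.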
# Pol beta inh: qHTS Assay for Inhibitors of DNA Polymerase Beta. P06746. Pol beta primer extension/strand displacement, fluorescence kinetic. Potency, µM (titrated, usually from 114 µM), without a hit: top-dose activity change, negative = inhibition, hits mostly inhibitors. actives 1.3% (n = 340,000). AID 485314, 2010; further: on the % scale 0 is the no-effect control and ±100 the full control effect
#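 Reaction started by 50 nM substrate onto compound-treated Pol beta (10 nM, 15 min preincubation, room temperature); plates read at 0 min and 10 min. Normalized concentration-effect data fitted by four-parameter Hill equation.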
# Pol kappa inh: qHTS for Inhibitors of Polymerase Kappa; Potency, µM (highest dose often 107 µM), for the others: top-dose activity, negative = inhibition, hits mostly inhibitors; AID 588579, 2011; purified Pol kappa, fluorescent DNA synthesis assay, 10 min; actives 0.53% (n = 400,000); further: on the % scale 0 is the no-effect control and ±100 the full control effect
#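 First, compounds were pin-transferred onto 10 nM Pol kappa. After 15 min at room temperature, substrate was added to 50 nM final. Fluorescence was then measured kinetically at 0 and 10 min.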
# POLH inh: qHTS for Inhibitors of Polymerase Eta. DNA polymerase eta (Homo sapiens), Q9Y253. recombinant Pol eta, fluorescent DNA replication assay. Potency, µM (highest dose often 114 µM), inactives show top-dose activity change, negative = inhibition, actives largely listed as inhibitors. actives 1.2% (n = 390,000); further: on the % scale 0 is the no-effect control and ±100 the full control effect
#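 Fluorescent replication assay: 50 nM final substrate added after a 15 min room-temperature compound preincubation with 10 nM enzyme. Signal taken at 0 min and again at 10 min.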
# Starred values were filed as active, the others as inactive; ? = inconclusive; . = no result given; ! = not active in a repeat; [ ] = another dose, or the depositor's remark. The call rests on the fitted dose curve; in most records, active means well fitted curve in the direction sought with a large enough effect; inconclusive means small, poorly fitted or top-dose-only effect, or another doubt; inactive means no such curve, though single readings can be large; an effect the other way counts as inactive or inconclusive. Potency means the concentration at half of the fitted maximal effect.
SMILES,FEN1 inhibitor,WRN inhibitor,POLI inh,Pol beta inh,Pol kappa inh,POLH inh
CC(=O)NCc1ccc(C(=O)CSc2nnc(-c3ccncc3)n2Cc2ccccc2)o1,-6.4%,?,22.4µM*,20µM*,79.4µM*,20µM*
Cc1c(C(=O)O)cccc1-c1ccc(/C=C2\SC(=O)NC2=O)o1,?,-3.8%[11.6 µM],?,7.3%,?,22.4µM*
CC(=O)N1CCCc2cc(S(=O)(=O)N(C)CC(=O)Nc3cccc(Cl)c3C)ccc21,0.2%,.,18.1%,1.9%,-6.0%[60.1 µM],-27.3%
COC(=O)CCCC1=CC2=CC(=O)C(C)(OC(=O)c3cccs3)C(=O)C2=CN1Cc1ccccc1 (stereo not given),10.8%,-13.8%,?,?,-6.3%,-13.5%
OC[C@H]1O[C@@H](n2cnc3c(NCc4ccccc4)ncnc32)[C@H](O)[C@@H]1O,.,.,.,.,-8.1%[19.4 µM],.
O=C(Nc1ccc2c(c1)OCO2)c1cc2nc(C3CC3)cc(C(F)(F)F)n2n1,8.0%,-9.7%[57.1 µM],?,39.8µM*,-18.1%,?
CC(=O)/C=C/c1ccc2c(c1)S(=O)(=O)N(C1CCCC1)[C@H]2CC(C)=O,?,.,?,.,-40.6%,.
O=C(c1ccccc1)c1cc(Cl)ccc1N1C(=O)C=CC1=O,-24.1%,14.1µM*,18.7%,-14.8%,-5.8%,-6.5%
S=c1nc(C2CC2)[nH]c2ccccc12,-3.5%,-22.7%[57.1 µM],?,?,-32.0%,25.1µM*
CCOC(=O)Cc1csc(NC(=O)c2sc3nc4c(C)cc(C)cc4cc3c2N)n1,-24.1%,-8.0%[11.6 µM],50.1µM*,31.6µM*,-19.9%,?
Cc1ccc2cc3c(N)c4c(C)ccc(C)c4nc3nc2c1,-8.6%,-23.0%,?,25.1µM*,-33.3%,?
N#C/C(=C\c1cccs1)C(=O)c1ccccc1,5.1%,?,28.2µM*,?,-11.7%,-17.1%
Cc1cc2c(c(=O)n1-c1ccccc1)C1O[C@](c3ccsc3)(Cc3cc(C#N)ccc31)O2,.,.,.,8.91µM*,.,.
COC(=O)CCCC1=CC2=CC(=O)C(C)(OC(=O)c3cccs3)C(=O)C2=CN1CCCOC(C)C (stereo not given),-21.5%,4.0%,25.1µM*,15.8%,-3.8%,-16.9%
O=C(O)CCc1ccc(-c2cccs2)n1CCc1ccccc1,9.8%,-6.8%,-17.4%,-1.1%,-10.7%,-14.0%
COc1ccc(Cc2nn3c(Cn4nnc5ccccc54)nnc3s2)cc1,8.5%,-14.4%,?,35.5µM*,-11.3%,?
NS(=O)(=O)c1ccc(-c2ccc(C=O)o2)cc1,-3.8%,4.3%[57.1 µM],51.0%,-28.7%,-6.1%,-8.9%
CC(=O)c1cc(-c2ccc(F)cc2)n(CC(=O)NCc2ccc(C)cc2)c1C,1.8%,.,8.7%,-2.9%,-6.6%[60.1 µM],-4.4%
COC(=O)CCCC1=CC2=CC(=O)C(C)(OC(=O)c3cccs3)C(=O)C2=CN1Cc1ccco1 (stereo not given),-0.8%,-19.1%[57.1 µM],?,50.1µM*,?,?
CC(C)C(C)(C#N)NC(=O)CSc1nc2scc(-c3ccco3)c2c(=O)n1-c1ccccc1 (stereo not given),5.3%,-16.4%,?,28.2µM*,-4.2%,-11.1%
Cc1ccc(Cl)cc1NC(=O)C1CCN(C(=O)c2cnn(-c3ccccc3)c2-n2cccc2)CC1,0.1%,.,2.4%,-22.4%,-5.9%,-14.4%
CCCCCCCCCCCCCCC(F)C(=O)O (stereo not given),.,.,.,.,3.1%[19.4 µM],.
COc1cccc(CNC(=O)c2c(C)oc3nc(C)nc(N4CCOCC4)c23)c1,17.6%,.,-19.8%,3.3%,-10.1%,1.8%
COc1ccc(NC(=O)CSc2nnc(-c3ccco3)n2C)cc1,-13.5%,7.6%,15.9%,8.4%,-24.7%,-11.2%
